Test results taken from the supplement of paper PMC3334620.
The full ranking holds about 33,000 sequences; the median of “E-score (-0.5 to 0.5)” is about -0.011, and the highest 2% start at about 0.28. What follows is part of a selection rich in the highest values, with near analogues and random picks from the rest.

Molecular target: T1, Gcr1 (UniProt P07261)
T1 sequence: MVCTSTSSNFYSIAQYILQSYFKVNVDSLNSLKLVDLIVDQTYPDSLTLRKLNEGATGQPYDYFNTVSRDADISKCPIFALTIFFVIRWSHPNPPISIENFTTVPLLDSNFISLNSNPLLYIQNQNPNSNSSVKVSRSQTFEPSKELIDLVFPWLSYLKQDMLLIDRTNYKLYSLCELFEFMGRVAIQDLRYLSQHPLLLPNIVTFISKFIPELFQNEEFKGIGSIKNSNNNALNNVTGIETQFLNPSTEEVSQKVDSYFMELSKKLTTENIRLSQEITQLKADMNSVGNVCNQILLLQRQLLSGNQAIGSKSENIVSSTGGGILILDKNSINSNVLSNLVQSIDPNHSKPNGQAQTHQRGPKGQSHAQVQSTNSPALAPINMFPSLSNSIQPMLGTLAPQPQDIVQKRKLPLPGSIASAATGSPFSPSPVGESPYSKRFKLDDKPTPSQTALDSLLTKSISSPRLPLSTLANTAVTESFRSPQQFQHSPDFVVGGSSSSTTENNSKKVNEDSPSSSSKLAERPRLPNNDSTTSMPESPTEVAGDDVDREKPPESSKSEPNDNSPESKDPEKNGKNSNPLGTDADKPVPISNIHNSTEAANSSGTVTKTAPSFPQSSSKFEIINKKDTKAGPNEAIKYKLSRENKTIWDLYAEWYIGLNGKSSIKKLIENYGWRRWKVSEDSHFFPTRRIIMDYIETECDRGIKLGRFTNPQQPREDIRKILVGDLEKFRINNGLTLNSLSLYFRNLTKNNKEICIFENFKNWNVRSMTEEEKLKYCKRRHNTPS
Assay: PBM E-score (8-mer binding enrichment) (E-score (-0.5 to 0.5)); higher = stronger / more preferred TF binding
Settings: protein concentration: 100 nM; construct: GST-full length
Experimental: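 Universal 'all 10-mer' protein binding microarrays (Agilent AMADID 015681) probed with GST-tagged S. cerevisiae TFs (full-length or DBD) made by in vitro transcription/translation (PURExpress), about 100-200 nM. Bound TF was detected with fluorescent anti-GST. Each ungapped 8-mer (which stands for itself and its reverse complement) is scored by the PBM enrichment score (E-score), a modified Wilcoxon-Mann-Whitney statistic from -0.5 to +0.5, computed with the Universal PBM Analysis Suite. Scale: above 0.35 generally sequence-specific binding.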

| Sequence | PBM E-score |
| --- | --- |
| ACTCTAAC | 0.00366 |
| ACTTCCTG | 0.319 |
| GTACAAAA | -0.0647 |
| GGTATCGA | 0.00098 |
| CCATAGGC | -0.00913 |
| CTGGCATC | 0.304 |
| GAGTCCTA | 0.0444 |
| ATTGCTAC | 0.11 |
| CGCCTGAA | 0.143 |
| GCCACTAC | 0.305 |
| CTGGCTTA | -0.159 |
| ACACTCGT | -0.152 |
| AGGCGAGC | -0.0288 |
| ATTAGTGC | -0.00168 |
| TGCAGCCA | 0.00515 |
| CCAGCCGC | -0.0253 |
| GCGATCAC | -0.0279 |
| AGGTGCCG | 0.22 |
| CAGGAAGA | 0.0842 |
| TACCGGAA | 0.341 |
| CCCAAATC | 0.238 |
| ACAGGATG | 0.372 |
| AAAGCTGA | 0.113 |
| CTAATTTA | 0.291 |
| ACCTGTAG | 0.135 |

| Sequence | PBM E-score |
| --- | --- |
| CAGTGGGC | -0.0102 |
| AGGCAGTA | -0.0662 |
| AGAGTGGG | 0.177 |
| AAGAGGAG | -0.0404 |
| CAGGACGC | 0.412 |
| AGCTGGCA | 0.0163 |
| GCCTACTA | 0.00583 |
| TGGCTGAA | 0.0392 |
| AACATCCC | -0.109 |
| CAAGACAC | 0.0836 |
| CACGGAAC | 0.0756 |
| CGGGCGCA | 0.0492 |
| AGGGAAAT | -0.173 |
| ATGTCCCG | -0.183 |
| ACCTGTAT | 0.322 |
| AACGCTCC | -0.276 |
| ACGGCGTC | 0.243 |
| ATCGGGTA | -0.136 |
| CGCGTTAA | -0.167 |
| GGGTGGAA | -0.113 |
| CGAAGTTA | 0.0921 |
| CAGGATGA | 0.0175 |
| GGACGCCA | 0.418 |
| GACGCTGA | 0.301 |
| ACTGGACT | 0.134 |

| Sequence | PBM E-score |
| --- | --- |
| GGGTGCCA | 0.414 |
| ATAGTGGC | 0.32 |
| ATAGTAGC | 0.286 |
| GCACCACC | -0.0802 |
| AGAGGAAA | -0.0469 |
| CTTCCACA | 0.349 |
| CCGGTTCG | -0.0186 |
| TACAGATA | -0.0799 |
| GGTAAAAC | -0.056 |
| GAGAAGCC | 0.395 |
| AACTGGAG | 0.115 |
| AGACGCGA | 0.214 |
| GGGGGCGA | -0.0875 |
| ATAAAGGG | 0.123 |
| CACGGTAA | -0.233 |
| CCTCCTGC | -0.0964 |
| CGTCTCCC | 0.0616 |
| AAGCTTCA | -0.0647 |
| ACTGGGTC | -0.0289 |
| GAGGAACC | 0.318 |
| GGTGGGAA | 0.0991 |
| AAGCAGCC | 0.308 |
| GGGACCCC | 0.00587 |
| CTCCGCAA | 0.0291 |
| CCTCGGTC | -0.223 |

| Sequence | PBM E-score |
| --- | --- |
| CTGGCATA | 0.0454 |
| AGTGGCTG | 0.312 |
| CAGGATGC | 0.446 |
| ATCTGGAC | 0.133 |
| TCGTCTAA | 0.112 |
| CGAACCCC | 0.0243 |
| AAGAGGCG | 0.0559 |
| ATTCCTAA | 0.284 |
| ATAGCATC | 0.0848 |
| ACGCCTCA | -0.137 |
| GGATTCAC | 0.159 |
| AGGCGTCA | -0.194 |
| ATTCCAGA | 0.286 |
| AACAGGTA | 0.269 |
| CAGTACCA | 0.0486 |
| GGCACCCA | 0.381 |
| GCGGTTCA | -0.231 |
| AGTCTGCA | -0.179 |
| CGGATTTC | -0.122 |
| TGAACCAA | 0.022 |
| CGCGTCTA | 0.137 |
| GGAACCTA | 0.401 |
| CGTAGTGA | -0.043 |
| CGACCCCC | -0.203 |
| ACCCCTGA | 0.0403 |

| Sequence | PBM E-score |
| --- | --- |
| AGGCACTA | -0.113 |
| CGTACCGC | -0.162 |
| CATACTTA | 0.0988 |
| CCATCTAA | 0.0606 |
| CGTGCCCA | 0.0649 |
| GACACCTA | 0.0961 |
| ACGGCTCA | -0.123 |
| AGCACCCT | 0.277 |
| CCTTAAAG | 0.0175 |
| GCCAGCCC | -0.0556 |
| ACAGCGTC | -0.0458 |
| ATATGCTA | 0.115 |
| GGATGCCC | 0.464 |
| AGGCAGAT | 0.0845 |
| CAAAGACC | 0.00996 |
| AAGTGAAC | -0.0708 |
| ATTTTAGC | 0.0912 |
| CGCACCCA | 0.236 |
| TTATGGAA | 0.163 |
| CTGGCAGC | 0.386 |
| AACCTAAA | 0.294 |
| ATACGCAT | 0.23 |
| GAGAAGAA | 0.0707 |
| ATTAGACA | 0.0379 |
| CACCTGCC | -0.127 |

| Sequence | PBM E-score |
| --- | --- |
| GATGCTGC | 0.276 |
| AGACGCTG | 0.254 |
| ATTTTACC | 0.0326 |
| GGCGTCCA | 0.436 |
| AGGGAAGG | -0.218 |
| AACGCCTA | -0.0917 |
| CCACAATA | 0.3 |
| AACTGGAA | 0.342 |
| GGCCCGCA | -0.0485 |
| CGCGCCCC | 0.243 |
| CCCTACTA | 0.0892 |
| TTCGCCAA | 0.0203 |
| CTAGCTTA | -0.172 |
| CGTTCCAC | 0.0103 |
| AACCACTA | 0.241 |
| CGGGCAGA | -0.0209 |
| CATTGAAG | -0.12 |
| GGGGAGCA | -0.103 |
| CACTTCTA | 0.00557 |
| CGGCGTCC | 0.412 |
| ATGGCGGC | 0.0606 |
| AATGGACG | 0.143 |
| AGGGTCGG | -0.133 |
| ACCACTAC | 0.129 |
| CCACCCAC | -0.0236 |

| Sequence | PBM E-score |
| --- | --- |
| GTATGTCA | 0.136 |
| AGAGCAGG | 0.0116 |
| CGATGCCC | 0.0343 |
| ATTCCAAT | 0.299 |
| ATATTTAA | 0.111 |
| AGTTGAAT | -0.0577 |
| GAGGATGC | 0.423 |
| ACGAAGCG | 0.0293 |
| TCCACAAA | 0.288 |
| AATTTTGG | 0.287 |
| GTAAAGAC | -0.129 |
| AAAGAATA | -0.0583 |
| GAAGTCAC | 0.00882 |
| CCGGATCC | 0.279 |
| ACGCTGCG | 0.086 |
| GAAGCAGC | 0.24 |
| CACATCCA | 0.0944 |
| CCACAATC | 0.156 |
| GTCAAGGA | 0.0238 |
| ATCCTAAA | 0.211 |
| CGCAGTTA | 0.15 |
| ATCAGCGG | 0.00888 |
| TAACCATA | 0.0179 |
